# Measurements from the OligoGym collection.
# Target: ZNF219
# Test: pooled miR-30 sensor sort-seq; sequence = guide strand
# Details: shRNA
# Also: reference of the scale not given here.
row,Sequence,sensor-assay potency score (higher = more potent)
1,TTTATTGGGGACACGACTCTGC,0.537
2,TAGAGTTGAAGCGGAAGCGCTT,-0.695
3,TATCGCTGCAGATCCAGCTCGC,0.347
4,TACTTGAGCGAGCCGGACTGGG,-1.26
5,TTGCCTTTGCAGTAGGGGCAAC,-1.2
6,TCCAACTCCAGCAACAGGCGTG,-0.967
7,TTGAGGTGATGTGCTGAGCGGA,-0.983
8,TCGCAGATGCACTTTGAGGTGA,-0.383
9,TAGTAGCGCGCGCTCTTCCAAC,-1.67

# Target: ZNF233
# Test: as above
# Details: shRNA
row,Sequence,sensor-assay potency score (higher = more potent)
1,TTTGCTGACACCTACTCTGATA,-0.77
2,TATCTCATTTTGATTCTTGTGT,0.251
3,TTTAGCAACTTGGACCTCTTGC,0.0723
4,TTCTTGTGTCCTGAACACCCAT,-0.736
5,TATCCTGTCACTTACTTCCCAT,-0.636
6,ATGTACACAACTTCTCTCCTGG,-0.0529
7,TTAATCTTACTTCTTGAAGGGT,-0.195
8,TTTACTTGTAAATTGTTCCCAT,0.845
9,TCTTGTGTCCTGAACACCCATC,-0.866
10,TATTAGGTCTTGATTACTGGTT,-0.618
11,TAATCTTACTTCTTGAAGGGTA,0.461
12,TTAATTTACTTGTAAATTGTTC,-0.905
